In the library only some 11% were active in any assay of this set; here they are far more common.
L3MBTL1 inh: qHTS Assay for the Inhibitors of L3MBTL1; Lethal(3)malignant brain tumor-like protein 1 (Homo sapiens), Q9Y468; AlphaScreen L3MBTL1–H3K9me1 peptide binding; Potency, µM (titrated, usually from 57.1 µM), actives largely listed as inhibitors; actives 0.66% (n = 230,000); AID 485360, 2010; also: nearly all actives have a fitted effect of over 60% in size
Target sequence (Q9Y468 whole entry, looked up): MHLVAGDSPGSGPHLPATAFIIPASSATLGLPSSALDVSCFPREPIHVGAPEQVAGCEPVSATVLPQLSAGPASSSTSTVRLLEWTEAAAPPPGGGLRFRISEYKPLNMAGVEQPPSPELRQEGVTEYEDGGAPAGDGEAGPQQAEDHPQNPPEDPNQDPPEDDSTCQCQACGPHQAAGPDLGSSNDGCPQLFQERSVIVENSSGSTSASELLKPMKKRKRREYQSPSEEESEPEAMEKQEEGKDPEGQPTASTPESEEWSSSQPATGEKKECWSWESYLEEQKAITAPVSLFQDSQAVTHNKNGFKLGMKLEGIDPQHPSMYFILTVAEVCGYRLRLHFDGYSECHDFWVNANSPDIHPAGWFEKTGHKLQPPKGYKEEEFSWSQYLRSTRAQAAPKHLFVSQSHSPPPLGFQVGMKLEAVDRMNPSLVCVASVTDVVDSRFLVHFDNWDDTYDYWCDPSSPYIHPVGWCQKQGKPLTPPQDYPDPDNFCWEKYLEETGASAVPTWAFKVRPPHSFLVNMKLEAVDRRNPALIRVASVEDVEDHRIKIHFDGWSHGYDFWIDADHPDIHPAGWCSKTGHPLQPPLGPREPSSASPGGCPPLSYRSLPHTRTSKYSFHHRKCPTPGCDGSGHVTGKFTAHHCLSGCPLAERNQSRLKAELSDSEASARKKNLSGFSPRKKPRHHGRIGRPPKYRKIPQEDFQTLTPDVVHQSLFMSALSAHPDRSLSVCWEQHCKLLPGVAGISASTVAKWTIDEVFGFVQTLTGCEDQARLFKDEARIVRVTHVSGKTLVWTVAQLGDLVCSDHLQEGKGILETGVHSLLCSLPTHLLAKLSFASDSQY
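L3MBTL1 50 nM + b-AHA-H3(1-15)K9me1 75 nM, 30 min RT; compound added, 30 min RT; streptavidin donor/Ni-chelate acceptor beads 10 ug/mL each final, 30 min RT dark; AlphaScreen read.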
JMJD2A Tudor: qHTS Assay for Inhibitors of JMJD2A-Tudor Domain. Potency, µM (highest dose often 114 µM), most hits filed as inhibitors. AID 504339, 2011. AlphaScreen JMJD2A-Tudor / H3K4me3 peptide binding. Lysine-specific demethylase 4A (Homo sapiens), O75164. actives 4.4% (n = 390,000); also: nearly all actives have a fitted effect of over 50% in size
G9a block: qHTS Assay for Inhibitors of Histone Lysine Methyltransferase G9a; Histone-lysine N-methyltransferase EHMT2 (Homo sapiens), Q96KQ7; G9a H3K9 monomethylation, AlphaScreen, 2 h; Potency, µM (series often up to 102 µM), most hits filed as inhibitors; actives 8.8% (n = 350,000); AID 504332, 2011; also: nearly all actives have a fitted effect of over 75% in size
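Signal arises when biotinylated H3K9 peptide, once monomethylated, bridges streptavidin donor and antibody-captured acceptor beads. Enzyme at 20 nM was preincubated 15 min with test compounds; peptide 500 nM and SAM 20 uM then reacted for 2 h.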
BAZ2B block: qHTS Assay for Inhibitors of BAZ2B; Potency, µM (titrated, usually from 114 µM), most hits filed as inhibitors; AlphaScreen BAZ2B-H3K14Ac peptide displacement; actives 4.4% (n = 360,000); Bromodomain adjacent to zinc finger domain protein 2B (Homo sapiens), Q9UIF8; also: nearly all actives have a fitted effect of over 60% in size
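BAZ2B (50 nM) with biotin-H3(5-23)K14Ac peptide (50 nM) in PBS pH 7.4, 0.01% Tween-20, preformed 30 min, then compound 30 min at room temperature; top concentration 110uM. AlphaScreen streptavidin donor/nickel chelate acceptor beads (10 ug/mL final), 20 min dark, signal read.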
HP1b binding inh: HTS for Inhibitors of HP1-beta Chromodomain Interactions with Methylated Histone Tails; Chromobox protein homolog 1 (Homo sapiens), P83916; Potency, µM (doses to about 114 µM), most hits filed as inhibitors; AID 540317, 2011; actives 0.56% (n = 390,000); AlphaScreen HP1-beta / biotin-H3K9me3 peptide binding; also: nearly all actives have a fitted effect of over 70% in size
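Compound inhibition of the preformed complex between 50 nM HP1-beta and 50 nM biotinylated H3K9me3 peptide was read by AlphaScreen. Buffer was PBS pH 7.4 with 0.01% Tween-20. Incubations ran 30 min at room temperature, with 10 ug/mL donor/acceptor beads.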
Each line names hits and unclear results; the compound was inactive in the other large screens; ! = repeats disagree. Calls follow the shape of the dose curve; as a rule, active = well fitted inhibition curve with a large enough effect; inconclusive = small, poorly fitted or top-dose-only effect; inactive = no such curve, though single readings can be large or run the other way.

CN(C)c1ccc(C(CNC(=O)c2ccccc2F)N2CCc3ccccc32)cc1 (stereo unspecified)	JMJD2A Tudor 10µM, G9a block inconclusive, BAZ2B block 16µM, HP1b binding inh inconclusive (no result: L3MBTL1 inh)
Cc1cccc2nc(CSCc3ccco3)cn12	L3MBTL1 inh inconclusive, G9a block 44.7µM, BAZ2B block inconclusive
CC(C)c1ccc(NC2=NCC(=O)N2Cc2cccs2)cc1	G9a block inconclusive, BAZ2B block inconclusive
CCS(=O)(=O)n1nc(C(=O)N2CCOCC2)nc1N	JMJD2A Tudor 89µM, G9a block inconclusive, BAZ2B block inconclusive
O=C1NC2c3c(Cl)sc(Cl)c3C(=O)C2O1 (stereo unspecified)	JMJD2A Tudor 56.2µM (no result: L3MBTL1 inh, G9a block, BAZ2B block)
COc1ccccc1-c1nn2c(C3COc4ccccc4O3)nnc2s1 (stereo unspecified)	G9a block 3.5µM
CCOc1ccccc1Nc1sc(C(=O)c2ccc(Cl)cc2)c(N)c1C#N	none (no result: L3MBTL1 inh)
O=C1C(Br)=Cc2cccc3cccc1c23	JMJD2A Tudor inconclusive, G9a block inconclusive, BAZ2B block 25µM (no result: L3MBTL1 inh)
NC(N)=[N+]1CCc2ccccc2C1	G9a block 3.16µM (no result: L3MBTL1 inh, JMJD2A Tudor, BAZ2B block, HP1b binding inh)
COC(=O)[C@@]1(Cc2ccc(OC)cc2)[C@H]2c3cc(C(=O)N4CCCC4)n(CCSCCO)c3C[C@H]2CN1C(=O)c1ccccc1	G9a block 35µM, BAZ2B block inconclusive
Cc1c(Cl)cnc(NC(=O)COC(=O)c2ccc3ncsc3c2)c1Cl	L3MBTL1 inh inconclusive, JMJD2A Tudor inconclusive, G9a block inconclusive, BAZ2B block 50.1µM
CCN(C(=O)COC(=O)/C(C#N)=C/c1ccc(OC)cc1)C1CCS(=O)(=O)C1 (stereo unspecified)	none
Cc1cc(S(=O)(=O)N2CCN(c3ccccc3F)CC2)ccc1-n1cnnn1	G9a block 50.1µM, BAZ2B block inconclusive (no result: L3MBTL1 inh)
O=C(C1=C(O)C(=O)N(CCN2CCOCC2)C1c1cccnc1)c1cc2ccccc2o1 (stereo unspecified)	JMJD2A Tudor inconclusive, G9a block 28µM, BAZ2B block inconclusive
CCOC(=O)SC1=N/C(=C\c2ccc(N(C)C)cc2)C(=O)S1	JMJD2A Tudor 20µM, G9a block 10µM, BAZ2B block 13µM, HP1b binding inh 35µM
O=C(/C=C/c1ccc(Br)o1)OCc1nc2ccsc2c(=O)[nH]1	L3MBTL1 inh 3.2µM, JMJD2A Tudor 40µM, BAZ2B block 40µM
CCOc1ccc2nc(N3CCCC(C(=O)Nc4ccccc4CC)C3)sc2c1 (stereo unspecified)	none (no result: L3MBTL1 inh)
CCc1ccccc1NC1=NCC(=O)N1Cc1ccccc1	G9a block 44.7µM, BAZ2B block 79.4µM
FC1(F)C(F)(F)C(F)(F)C2(F)C(F)(F)C(F)(F)C(F)(F)C(F)(F)C2(F)C1(F)F (stereo unspecified)	none (no result: L3MBTL1 inh, JMJD2A Tudor, BAZ2B block, HP1b binding inh)
CCn1nnnc1NCc1ccc(SC)cc1	none
Cc1cc(Cl)ccc1OCC(=O)N(Cc1ccco1)Cc1ccccc1F	none (no result: L3MBTL1 inh)
Cc1cc(C)c(S(=O)(=O)/N=C2/C=C(Sc3ncn[nH]3)C(=O)c3ccccc32)cc1C	L3MBTL1 inh inconclusive, JMJD2A Tudor inconclusive, G9a block 1.4µM, BAZ2B block 45µM, HP1b binding inh inconclusive
CC(=O)c1ccc(N2C(=O)[C@@H]3[C@H](C2=O)[C@H]2c4ccccc4C=NN2[C@@H]3C(C)=O)cc1	none (no result: L3MBTL1 inh, G9a block)
O=C(NCCS(=O)(=O)NCc1cccnc1)c1ccccc1	none
CSc1ccc(/C=C/C(=O)N2CCCN(C)CC2)cc1	G9a block 22µM (no result: L3MBTL1 inh)
COc1ccc(Nc2nc(C)cc(=O)[nH]2)cc1	none (no result: L3MBTL1 inh)
C[N+](C)(C)CCOP(=O)([O-])OP(=O)(O)OCC1OC(n2ccc(N)nc2=O)C(O)C1O (stereo unspecified)	none (no result: L3MBTL1 inh, JMJD2A Tudor, BAZ2B block, HP1b binding inh)
Cc1nnc(NC(=O)C23CC4CC(C)(CC(C)(C4)C2)C3)s1	none (no result: L3MBTL1 inh, G9a block, BAZ2B block)
N#Cc1c(N)sc(=S)c2c1CCCCC2	L3MBTL1 inh inconclusive, JMJD2A Tudor 45µM, G9a block 4.5µM, BAZ2B block 50µM
COc1ccc(Nc2nc(-c3ccccc3O)nc3ccccc23)cc1	none (no result: L3MBTL1 inh)
Cc1ccc(-c2nnc(C3CCN(S(=O)(=O)c4ccc(C)c(C)c4)CC3)o2)cc1	G9a block inconclusive (no result: L3MBTL1 inh)
CCc1nnc(NC(=O)CSc2sc3c(O)cc(=O)[nH]c3c2C#N)s1	JMJD2A Tudor 20µM, G9a block 10µM, BAZ2B block 20µM, HP1b binding inh 40µM (no result: L3MBTL1 inh)
CCN1C/C(=C\c2cccc([N+](=O)[O-])c2)C(=O)/C(=C/c2cccc([N+](=O)[O-])c2)C1	JMJD2A Tudor inconclusive, G9a block 25µM, BAZ2B block inconclusive
O=c1cc(CO)oc(CN2CCN(c3ccccc3F)CC2)c1O	JMJD2A Tudor inconclusive, G9a block inconclusive
COc1ccccc1N1CCN(C(=O)Cn2c(=O)nc(-c3ccccc3)c3ccccc32)CC1	none (no result: L3MBTL1 inh)
Cc1cnc(CNC(=O)CC2C(=O)NCCN2Cc2ccccc2C(F)(F)F)cn1 (stereo unspecified)	G9a block 32µM (no result: L3MBTL1 inh)
COc1ccc(Nc2c3ccccc3nc3ccccc23)cc1	JMJD2A Tudor inconclusive, G9a block 39.8µM, BAZ2B block inconclusive (no result: L3MBTL1 inh)
COc1ccc(OC)c(CNC(=O)C2CCN(c3nc4ccccc4nc3C(F)(F)F)CC2)c1	none (no result: L3MBTL1 inh)
CN(C)c1ccc(NC(=O)CN2C(=O)CC(c3ccccc3)=Nc3ccccc32)cc1	G9a block 2µM
COc1ccc(C(CCNCc2ccc(N(C)C)cc2)c2ccccc2)cc1 (stereo unspecified)	JMJD2A Tudor 25µM, BAZ2B block 11µM, HP1b binding inh 40µM (no result: L3MBTL1 inh)
O=C(CNC(=O)c1ccccc1F)NCCN1C(=O)S/C(=C\c2ccc3c(c2)OCO3)C1=O	none
O=C(NCc1ccccc1)C(=O)NCC(c1cccnc1)N1CCN(c2ccccc2)CC1 (stereo unspecified)	none (no result: L3MBTL1 inh)
OCCC1CCCCN1CC(O)COCc1ccc(Cl)cc1 (stereo unspecified)	JMJD2A Tudor 22µM, G9a block inconclusive, BAZ2B block inconclusive, HP1b binding inh inconclusive (no result: L3MBTL1 inh)
Cc1ncc(CO)c(/C=N/NC(=O)c2cc3c(s2)CCCC3)c1O	L3MBTL1 inh inconclusive, JMJD2A Tudor 56µM, BAZ2B block 50µM
O=C(COc1ccc2ccccc2c1)NNC(=O)c1cnccn1	G9a block 0.63µM
O=C(NNc1cc(Cl)cc(Cl)c1)C1CCC1	G9a block inconclusive
CCOC(=O)C1CCN(Cc2ccccc2C)CC1	G9a block inconclusive, BAZ2B block 56µM (no result: L3MBTL1 inh)
COc1ccc(C)cc1NC(=O)NC(C)c1c(-n2cccc2)sc(C)c1C (stereo unspecified)	JMJD2A Tudor inconclusive, BAZ2B block inconclusive (no result: L3MBTL1 inh)
Cn1cc(S(=O)(=O)N2CCCC2)cc1C(=O)Nc1ccc(F)cc1F	none (no result: L3MBTL1 inh)
S=P(c1ccc(N2CCOCC2)cc1N1CCOCC1)(N1CCOCC1)N1CCOCC1	G9a block 10µM, HP1b binding inh inconclusive
C=CCNCCCOc1ccc(C)cc1Br	none
